{"source": "PubChem BioAssay AID376", "about": "(PDSP, 2006)", "note": "In all, about 2,000 compounds went through this assay and about 250 (12%) were called active. No stated cut-off is given here; in the data, active means hERG blockade below about -20% or above about 20%; inactive means in between. The entries come from a sample that favours actives as a whole.", "data": [{"target": "Voltage-gated inwardly rectifying potassium channel KCNH2 (Homo sapiens) (UniProt Q12809)", "sequence (Q12809 whole entry, looked up)": "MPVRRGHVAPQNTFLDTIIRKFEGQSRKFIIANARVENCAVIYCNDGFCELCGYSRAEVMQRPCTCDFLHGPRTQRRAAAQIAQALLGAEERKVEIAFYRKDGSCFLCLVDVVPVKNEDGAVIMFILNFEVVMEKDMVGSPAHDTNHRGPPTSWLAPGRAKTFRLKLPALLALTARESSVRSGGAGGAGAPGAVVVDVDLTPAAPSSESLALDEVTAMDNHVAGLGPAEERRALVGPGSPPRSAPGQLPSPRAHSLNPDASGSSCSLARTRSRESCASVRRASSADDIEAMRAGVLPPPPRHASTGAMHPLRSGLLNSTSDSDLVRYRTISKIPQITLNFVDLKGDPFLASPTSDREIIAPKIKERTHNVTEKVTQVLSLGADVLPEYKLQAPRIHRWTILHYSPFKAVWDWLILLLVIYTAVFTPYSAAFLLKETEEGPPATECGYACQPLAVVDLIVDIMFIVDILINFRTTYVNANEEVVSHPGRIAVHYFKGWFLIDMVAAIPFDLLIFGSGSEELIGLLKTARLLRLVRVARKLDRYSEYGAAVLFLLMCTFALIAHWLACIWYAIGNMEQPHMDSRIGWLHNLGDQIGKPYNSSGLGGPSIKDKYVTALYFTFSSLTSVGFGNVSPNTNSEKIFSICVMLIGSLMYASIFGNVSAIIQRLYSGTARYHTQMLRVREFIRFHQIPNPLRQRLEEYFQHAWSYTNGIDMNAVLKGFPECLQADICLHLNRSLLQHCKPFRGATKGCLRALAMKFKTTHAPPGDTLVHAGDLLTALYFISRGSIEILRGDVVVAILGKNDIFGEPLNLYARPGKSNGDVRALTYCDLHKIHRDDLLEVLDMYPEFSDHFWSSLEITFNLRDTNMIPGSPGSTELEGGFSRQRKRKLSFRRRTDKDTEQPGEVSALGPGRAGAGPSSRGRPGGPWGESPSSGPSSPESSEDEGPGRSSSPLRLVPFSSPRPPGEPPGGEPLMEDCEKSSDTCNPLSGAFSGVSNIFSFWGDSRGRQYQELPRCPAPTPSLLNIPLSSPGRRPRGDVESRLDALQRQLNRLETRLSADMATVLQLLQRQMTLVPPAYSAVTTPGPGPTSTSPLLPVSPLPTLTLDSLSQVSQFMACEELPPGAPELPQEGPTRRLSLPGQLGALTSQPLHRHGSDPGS", "experiment": "modulators of KCNH2 ion channel function, cellular (AID 376);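 further: 0% = buffer alone and 100% = reference blocker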", "details": "hERG-expressing cells, channel activity single-concentration screen; concentration not given here", "values": [{"smiles": "O=C(O)CNCP(=O)(O)O", "hERG blockade": "-1.2% (inactive)"}, {"smiles": "COc1cc2c(cc1OC)C13CC[N+]4(C)CC5=CCOC6CC(=O)N2C1C6C5CC34O", "note": "(stereo not drawn)", "hERG blockade": "0.126% (inactive)"}, {"smiles": "Cc1c(C(C)C2NCC(C)CC2O)ccc2c1CC1C2CC=C2CC(O)CCC21C", "note": "(stereo not drawn)", "hERG blockade": "75.5% (active)"}, {"smiles": "CC(Br)C(=O)NC(CO)C(=O)O", "note": "(stereo not drawn)", "hERG blockade": "16.5% (inactive)"}, {"smiles": "CC1=NN(c2ccccc2)C(=O)C1N=Nc1ccc([As](=O)(O)O)c(O)c1", "note": "(stereo not drawn)", "hERG blockade": "32.9% (active)"}, {"smiles": "O=C(c1ccccc1)C1C(c2ccccc2[N+](=O)[O-])N1C1CCCCC1", "note": "(stereo not drawn)", "hERG blockade": "24.1% (active)"}, {"smiles": "CS(=N)(=O)CCC(N)P(=O)(O)O", "note": "(stereo not drawn)", "hERG blockade": "-8.23% (inactive)"}, {"smiles": "CCC1CN2CCc3cc(OC)c(OC)cc3C2CC1CC1NCCc2c1[nH]c1ccc(O)cc21", "note": "(stereo not drawn)", "hERG blockade": "35.8% (active)"}, {"smiles": "COc1cc2c(cc1O)CC1c3c(cc(O)c(OC)c3-2)CCN1C", "note": "(stereo not drawn)", "hERG blockade": "4.49% (inactive)"}, {"smiles": "CC1CCC2(NC1)OC1CC3C4CC=C5CC(O)CCC5(C)C4CCC3(C)C1C2C", "note": "(stereo not drawn)", "hERG blockade": "5.44% (inactive)"}, {"smiles": "O=[As](O)(O)c1ccc(N=Nc2ccc(O)cc2)cc1", "hERG blockade": "-7.36% (inactive)"}, {"smiles": "CC1CCC2N(C1)CC1C3(O)CC45OC6(O)C(O)CCC4(C)C6CCC5C3(O)CC(O)C1(O)C2(C)O", "note": "(stereo not drawn)", "hERG blockade": "12.9% (inactive)"}, {"smiles": "CC(Br)(C(=O)O)C(Br)C(=O)O", "note": "(stereo not drawn)", "hERG blockade": "11.1% (inactive)"}, {"smiles": "CC(C)CCC1(CCN)C(=O)NC(=O)NC1=O", "hERG blockade": "-21.5% (active)"}, {"smiles": "NNc1c(C(N)=O)c2c(N)ncnc2n1C1OC(CO)C(O)C1O", "note": "(stereo not drawn)", "hERG blockade": "6.28% (inactive)"}, {"smiles": "N#CS.N=C=S.N=C=S.[Cu+2].[NH2-].[NH2-].[NH2-].[NH2-].c1ccc2ncccc2c1", "hERG blockade": "6.79% (inactive)"}, {"smiles": "O=S(=O)(O)C(=Cc1ccccc1)c1ccccc1", "note": "(tested in a mixture with another compound)", "hERG blockade": "-5.32% (inactive)"}, {"smiles": "CC12CCC(CN(CCC[N+](C)(C)C)C1)C2(C)C", "note": "(stereo not drawn)", "hERG blockade": "4.55% (inactive)"}, {"smiles": "CC(C)c1ccc(C(c2c(O)c3ccccc3oc2=O)c2c(O)c3ccccc3oc2=O)cc1", "hERG blockade": "15.3% (inactive)"}, {"smiles": "CC12CN(CC[N+](C)(C)C)CC1(C)C1CCC2O1", "note": "(stereo not drawn)", "hERG blockade": "-0.461% (inactive)"}, {"smiles": "O=P(O)(O)c1ccccc1", "note": "(tested in a mixture with another compound)", "hERG blockade": "-2.7% (inactive)"}, {"smiles": "NCCc1c[nH]c2ccc(OC(=O)C(=O)O)cc12", "hERG blockade": "-28.9% (active)"}, {"smiles": "Nc1nc2c(ncn2C2OC(CO)C(O)C2O)c(=[SH+])[nH]1.O=[N+]([O-])c1ccc(O)[c]([Hg])c1", "note": "(stereo not drawn)", "hERG blockade": "5.92% (inactive)"}, {"smiles": "CCSCCC(N)C(=O)O", "note": "(stereo not drawn)", "hERG blockade": "-2.21% (inactive)"}, {"smiles": "COc1cc2c3cc1Oc1c(O)c(OC)cc4c1C(Cc1ccc(cc1)Oc1cc(ccc1O)CC3N(C)CC2)N(C)CC4", "note": "(stereo not drawn)", "hERG blockade": "38.6% (active)"}, {"smiles": "Cn1c(=O)c2[nH]cnc2n(C)c1=O.[CH2-]C(Cc1cccc2cc(C(=O)O)c(=O)oc12)OC.[Hg+2].[OH-]", "note": "(stereo not drawn)", "hERG blockade": "-6.48% (inactive)"}, {"smiles": "N=C(N)n1cc(C=NN=C(N)N)cn1", "hERG blockade": "47.3% (active)"}, {"smiles": "Oc1ccc(CCNCc2cc3c(cc2Br)OCO3)cc1", "hERG blockade": "-0.605% (inactive)"}, {"smiles": "O=C(CC(c1ccccc1)c1c(O)c2ccccc2oc1=O)c1ccccc1", "note": "(stereo not drawn)", "hERG blockade": "22.2% (active)"}, {"smiles": "COc1ccc(CC(N)c2ccc(OC)cc2)cc1", "note": "(stereo not drawn)", "hERG blockade": "16.9% (inactive)"}, {"smiles": "O=C(O)C1C2c3ccccc3C(c3ccccc32)C1C(=O)NCC1CC1", "note": "(stereo not drawn)", "hERG blockade": "-8.3% (inactive)"}, {"smiles": "NC(=O)c1ccc(C(=O)Nc2ccc([As](=O)(O)O)cc2)cc1", "hERG blockade": "8.1% (inactive)"}, {"smiles": "CC1OC(OC2CC(O)C3(CO)C4C(O)CC5(C)C(C6=CC(=O)OC6)CCC5(O)C4CCC3(O)C2)C(O)C(O)C1O", "note": "(stereo not drawn)", "hERG blockade": "2.43% (inactive)"}, {"smiles": "c1ccc2c(c1)Sc1ccccc1N2CC1CN2CCC1CC2", "note": "(stereo not drawn)", "hERG blockade": "69.3% (active)"}, {"smiles": "COC(=O)C1c2cc3c(c(O)c2C(O)CC1(C)O)C(=O)c1c(O)cc2c(c1C3=O)OC1OC2(C)C(O)C(N(C)C)C1O", "note": "(stereo not drawn)", "hERG blockade": "18.4% (inactive)"}, {"smiles": "NCCCN1CCN(c2ccccc2)CC1", "hERG blockade": "-0.441% (inactive)"}, {"smiles": "O=C(O)C(Br)C(Br)C(=O)O", "note": "(stereo not drawn)", "hERG blockade": "10.9% (inactive)"}, {"smiles": "NCC(O)CSP(=O)(O)O", "note": "(stereo not drawn)", "hERG blockade": "-13.3% (inactive)"}, {"smiles": "C[As+](C)(c1ccc(Br)c([N+](=O)[O-])c1)c1ccc(Br)c([N+](=O)[O-])c1.O=[N+]([O-])[O-]", "hERG blockade": "13.6% (inactive)"}, {"smiles": "O=c1[nH]cnc2[nH]cc(CN3CCCCC3)c12", "hERG blockade": "1.35% (inactive)"}, {"smiles": "O=C(O)C(Cc1cnc[nH]1)N1C(=O)c2ccccc2C1=O", "note": "(stereo not drawn)", "hERG blockade": "14.2% (inactive)"}, {"smiles": "C(=NCCN1CCOCC1)=NC1CCCCC1", "hERG blockade": "6.97% (inactive)"}, {"smiles": "Nc1nc(N)c(N=Nc2ccc([As](=O)(O)O)c(O)c2)c(N)n1", "hERG blockade": "-5.01% (inactive)"}, {"smiles": "COc1cc2c(cc1OC)C13CCN4CC5=CCOC(CC(=O)O)C(C5CC41)C3N2", "note": "(stereo not drawn)", "hERG blockade": "2.07% (inactive)"}, {"smiles": "COc1ccc(CC2C(=O)NC(C)C(=O)N(C)C3C(=O)N(C)C(Cc4ccc(O)c(c4)Oc4ccc(cc4)C3O)C(=O)NC(C)C(=O)NC(C)C(=O)N2C)cc1", "note": "(stereo not drawn)", "hERG blockade": "6.31% (inactive)"}, {"smiles": "C=C(C)c1ccccc1", "note": "(tested in a mixture with another compound)", "hERG blockade": "1.7% (inactive)"}, {"smiles": "c1cc(CCN2CCCCC2)ccn1", "hERG blockade": "-7.49% (inactive)"}, {"smiles": "CC1=C2C(=O)C3C(CC=C4CC(O)CCC43C)C2CCC12OC1CC(C)CNC1C2C", "note": "(stereo not drawn)", "hERG blockade": "18.8% (inactive)"}]}]}
